Pf growth 48h: inhibits P. falciparum growth in the first generation, 48 h | AID 504832 | Potency, µM (series often up to 28.7 µM), for inactives: top-dose activity change, negative = inhibition, usual class: inhibitors | P. falciparum luciferase growth in erythrocytes, 48 h | actives 5.9% (n = 310,000); further: potency means the concentration at half of the fitted maximal effect; on the % scale 0 is the no-effect control and ±100 the full control effect
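Cell-based growth assay: transgenic P. falciparum expressing firefly luciferase, cultured in red cells within RPMI 1640 containing 0.5% w/v Albumax, 24 mM bicarbonate and gentamycin. A drop in luciferase activity indicates inhibition.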
Cycloheximide cs: counter-screen for Shiga toxin inhibitors: cycloheximide protein synthesis inhibition. AID 2314. max response, %. cell reporter, cycloheximide protein synthesis inhibition counterscreen. actives 12% (n = 300,000); in the data active means max response mostly above about 13%, no sharp cut-off; inactive means mostly below about 14%; further: read at 38.3 µM for the half of the compounds with a filed dose; 0% is about no effect
Pf growth 96h: P. falciparum growth inhibition at 96 hours | P. falciparum luciferase reporter growth, 96 h | Potency, µM (highest dose often 28.7 µM), for inactives: at the top dose activity change, negative = inhibition, usual class: inhibitors | actives 6.9% (n = 320,000) | AID 504834; further: potency means the concentration at half of the fitted maximal effect; on the % scale 0 is the no-effect control and ±100 the full control effect
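Plates of compound plus infected erythrocytes (2% hematocrit, 0.05% parasitemia final) incubate 96 hours, 37 C, 5% CO2. Detection reagent added; reduced luminescence from the parasites' luciferase reporter flags inhibition.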
Shiga toxin inh: blocks Shiga toxin action in Vero cells; Vero cells, Shiga toxin protein synthesis inhibition reporter; inhibition, % at 38.7 µM; actives 9.2% (n = 290,000); AID 2315; in the data active means inhibition mostly above about 28%, no sharp cut-off; inactive means mostly below about 43%; further: 0% is about no effect
HCV inhibitor: inhibitors of hepatitis C virus infection | Huh7.5.1 HCVcc-Cre infection, luciferase reporter, 44 h | Potency, µM (top dose mostly 41.8 µM), without a hit: at the highest dose activity change, negative = inhibition, actives largely listed as inhibitors | actives 3.4% (n = 340,000) | AID 651820; further: potency means the concentration at half of the fitted maximal effect; on the % scale 0 is the no-effect control and ±100 the full control effect
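Cells seeded at 1,000/well and cultured 4 h, then compounds added followed by HCVcc-Cre virus (~0.5 moi). After 44 h further culture, luciferase substrate was added, plates held 15 min at room temperature, and luminescence read for 15 sec.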
AMA1-RON2 inh: inhibitors of Plasmodium falciparum AMA1-RON2 interaction; AID 720542; AlphaScreen AMA1-biotinylated RON2 peptide binding; Potency, µM (highest dose often 58.2 µM), inactives show top-dose activity change, negative = inhibition, usual class: inhibitors; actives 0.2% (n = 360,000);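 further: potency means the concentration at half of the fitted maximal effect; 0% = vehicle wells and -100% = peptide control; nearly all actives have a fitted effect of over 45% in size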
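AMA1 (3D7) with his tag at 25 nM final met compounds first, then biotinylated RON2 peptide at 25 nM; detection used donor plus acceptor beads, 10 µg/mL apiece, read by AlphaScreen after 30 min at room temperature.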
Starred values were filed as active, the others as inactive; ? = inconclusive; / = no result shown; + = active, no number; [ ] = remark or other dose. In the library only some 21% were active in any assay of this set; here they are far more common. Unless noted, the call rests on the fitted dose curve; in most records, active means well fitted curve in the direction sought with a large enough effect; inconclusive means small, poorly fitted or top-dose-only effect, or another doubt; inactive means no such curve, though single readings can be large; an effect the other way counts as inactive or inconclusive.

SMILES | Pf growth 48h | Cycloheximide cs | Pf growth 96h | Shiga toxin inh | HCV inhibitor | AMA1-RON2 inh
CC(C)C(NC(=O)C1CCCCC1)C(=O)Nc1ccc2c(c1)OCCO2 (centres undefined) | 85.2% | 63.2* | ? | + | -1.6% | -2.4%
Cc1ccc(CN=C2Nc3ccccc3CS2)cc1 | 206.3% | 34.5* | 326.1% | 82.2* | 3.3% | 14.2%
Cc1ccc(S(=O)(=O)CCc2nc3ccccc3s2)cc1 | 33.9% | 5.1 | ? | 20.4 | 7.4% | -2.5%
CCOc1ccc2cc(C3CC(c4ccco4)=NN3S(C)(=O)=O)c(=O)[nH]c2c1 (centres undefined) | -7.3% | 9.0 | -12.9% | 21.4 | 8.0% | 20.0%
Cc1ccc(S(=O)(=O)NCCC(=O)N2CCC(Cc3ccccc3)CC2)cc1 | ? | / | ? | / | -17.9% | 16.4%
CCOC(=O)/C=C/C(=O)OCC(=O)Nc1ccc(Cl)cc1Cl | -11.3% | 3.0 | 5.9% | -17.8 | 15.0% | 2.3%
CCOC(=O)c1sc(NC(=O)c2ccc3ncsc3c2)nc1C | -11.1% | 25.1* | 17.9% | 72.5* | -8.6% | 19.9%
FC(F)(F)c1cccc(N2CCc3cn[nH]c32)c1 | 36.7% | 23.4* | 28.9% | 32.5* | ? | -2.1%
COc1cc(SC)ccc1C(=O)Nc1ccc(C)cc1C | 306.2% | 47.4* | ? | 106.5* | ? | -1.3%
Cc1ccccc1Nc1c(-c2ccccn2)nc2ccccn12 | 2.62µM* | -4.0 | -17.4% | -7.2 | ? | -78.6%
Cc1nnc(SCC(=O)Nc2sc3c(c2C#N)CCCCC3)n1N | 29.3% | 19.6* | / | 51.4* | 11.7% | 2.5%
CCN(CC)CCOC(=O)c1ccc(N/C=C(/C#N)c2nc(-c3ccc(OC)cc3)cs2)cc1 | ? | -1.7 | ? | 7.3 | ? | ?
COc1cc([C@@H]2CC(=O)c3c(O)cc(O)cc3O2)ccc1O | / | 0.3 | / | -7.6 | / | /
O=C(OCc1csc(-c2ccccc2)n1)c1ccccc1O | 400.5% | 61.3* | 369.7% | 109.7* | -12.3% | 40.1%
Cc1cc(C)c2c(N)c(C(=O)c3ccc(Cl)c(Cl)c3)sc2n1 | 11.6% | 21.4 | -6.6% | 81.6* | ? | 1.1%
Cc1cccc(NC(=O)CN(CC2CCCO2)C(=O)c2oc3ccc(F)cc3c2C)c1C (centres undefined) | ? | / | ? | / | ? | 2.7%
O=c1c2c3c(sc2ncn1/N=C/c1ccncc1)CCCC3 | -8.0% | 7.9 | -8.0% | -8.8 | 7.5% | 11.5%
COc1ccc(-c2oc(NC(=O)CCl)c(C#N)c2-c2ccc(OC)cc2)cc1 | / | -3.3 | 9.28µM* | -7.9 | -24.7% | -1.1%
O=C(CSc1ccccn1)Nc1ccc2c(c1)OCO2 | 46.7% | 34.5* | 55.5% | 100.8* | -12.2% | -9.5%
CC(=O)N[C@@H](Cc1c[nH]c2ccccc12)C(=O)OCC(=O)Nc1ccc2c(c1)OCO2 | / | / | / | / | 4.8% | 0.0%
CCOc1ccc(-c2noc(-c3csc([C@@H]4O[C@H](CO)[C@H](O)[C@H](O)[C@H]4O)n3)n2)cc1 | / | / | / | / | / | 10.2%
CCOc1cc(-c2sc(Nc3ccccc3)n[n+]2C)ccc1OC | ? | 1.5 | 3.6% | 5.9 | -12.8% | -1.3%
COCCNC(=S)N=Nc1c(O)[nH]c2ccc([N+](=O)[O-])cc12 | ? | -1.9 | ? | -1.3 | 19.4% | 38.3%
CC1(C)CC(=O)C=C(c2n[nH]nc2C2CCCCC2)C1 | / | / | / | / | / | 8.9%
CCOc1ccc2nc(N3CCCC(C(=O)NCCCN4C(C)CCCC4C)C3)sc2c1 (centres undefined) | -19.3% | 16.6* | ? | 54.1* | 2.51µM* | -0.2%
SMILES | Pf growth 48h | Cycloheximide cs | Pf growth 96h | Shiga toxin inh | HCV inhibitor | AMA1-RON2 inh
COc1ccccc1N(C)S(=O)(=O)c1ccc(C(=O)NCC(c2ccco2)N2CCCCC2)cc1 (centres undefined) | / | / | / | / | 22.4µM* | -9.0%
Cc1ccc(C)c(NC(=S)N2CCCC2)c1 | 13.0% | -2.7 | 2.2% | -12.1 | 4.3% | 4.1%
COc1cc2ccccc2cc1C(=O)NC(=S)Nc1ccc(C(=O)O)cc1 | -3.7% | -0.1 | 9.1% | 30.2 | 7.4% | -3.2%
O=C(CSc1nc2ccccc2o1)Nc1ccc(N2CCOCC2)cc1 | 235.9% | 46.8* | 31.6% | 62.4* | / | -8.2%
COC(=O)c1ccc(C23CC4(C2)[C@H](CN(Cc2cccnc2)[C@@H]4c2ccccc2)C3c2ccccc2)cc1 (some centres undefined) | 7.38µM* | -2.8 | 8.28µM* | -5.8 | -17.2% | -16.4%
CC(=O)Nc1ccc(NC(=O)CSc2nnc(-c3ccco3)o2)cc1 | 16.1% | 5.5 | ? | 6.7 | 2.1% | -0.2%
Cc1ccc(C(=O)N2CCN(C3c4cccc5cccc(c45)C3NS(=O)(=O)c3ccccc3)CC2)cc1 (centres undefined) | 2.08µM* | 2.1 | ? | -15.3 | ? | -3.2%
CC(=O)Cn1cnc2sc(-c3ccccc3)cc2c1=O | / | 38.6* | 167.2% | 35.5* | -10.5% | -3.4%
Cc1c(C(=O)N(C)C2CC(C)(C)NC(C)(C)C2)oc2c(F)cccc12 | -21.4% | 1.2 | ? | -6.2 | ? | 2.2%
CC1(C)CCC[C@@](C)([C@H]2CC[C@]3(C)[C@@H]2[C@H](O)C[C@@H]2[C@@]4(C)CC[C@H](O)C(C)(C)[C@@H]4CC[C@]23C)O1 | / | -2.0 | / | 16.4 | / | /
CCCN(C(=O)c1cccs1)c1nnc(-c2ccncc2)s1 | 67.6% | 22.2* | ? | 56.8* | 5.8% | 0.2%
COc1ccc(/C=N\NC(=O)C2COc3ccccc3O2)cc1O (centres undefined) | -3.0% | 19.8* | 5.9% | 62.4* | 16.6% | 73.2%
C[C@@H](NCCCn1cnc2c(OCc3ccccc3)ncnc21)c1cccc2ccccc12 | / | / | / | / | ? | -5.8%
Cc1cccc(OCc2nnc(SCC(=O)O)n2-c2ccccc2)c1 | 2.4% | -0.6 | 1.5% | -3.4 | 9.6% | 13.7%
COc1ccc(C(=O)C2CCCN(C(=O)c3cccc(N(C)C)c3)C2)cc1OC (centres undefined) | ? | 8.0 | -13.7% | -1.6 | 5.9% | -2.7%
CCOC(=O)[C@]12CCC=C1N(Cc1ccc3c(c1)OCO3)C(=O)[C@H](CC(=O)NCc1ccc(C)o1)C2 | / | / | / | / | / | -3.4%
CC(C)CNC(=O)c1ccccc1NC(=O)c1ccc(CSc2ccccc2)cc1 | 13.1µM* | 8.7 | 10.4µM* | -2.9 | ? | 8.6%
CC(C(=O)O)N(c1ccccc1Cl)S(C)(=O)=O (centres undefined) | ? | / | 54.7% | / | 16.3% | -3.6%

High-throughput results (PubChem)
